# Reference: PubChem BioAssay (NCATS)
# Records with an inconclusive call do not appear. Values without a mark were called inactive. Calls of active or inactive are those of the source. The call rests on the fitted dose curve; in most records, active means well fitted inhibition curve with a large enough effect; inconclusive means small, poorly fitted or top-dose-only effect; inactive means flat fitted curve, though single readings scatter.
# Target: Ubiquitin carboxyl-terminal hydrolase 1 (Homo sapiens) (UniProt O94782)
# Sequence (O94782 whole entry, looked up): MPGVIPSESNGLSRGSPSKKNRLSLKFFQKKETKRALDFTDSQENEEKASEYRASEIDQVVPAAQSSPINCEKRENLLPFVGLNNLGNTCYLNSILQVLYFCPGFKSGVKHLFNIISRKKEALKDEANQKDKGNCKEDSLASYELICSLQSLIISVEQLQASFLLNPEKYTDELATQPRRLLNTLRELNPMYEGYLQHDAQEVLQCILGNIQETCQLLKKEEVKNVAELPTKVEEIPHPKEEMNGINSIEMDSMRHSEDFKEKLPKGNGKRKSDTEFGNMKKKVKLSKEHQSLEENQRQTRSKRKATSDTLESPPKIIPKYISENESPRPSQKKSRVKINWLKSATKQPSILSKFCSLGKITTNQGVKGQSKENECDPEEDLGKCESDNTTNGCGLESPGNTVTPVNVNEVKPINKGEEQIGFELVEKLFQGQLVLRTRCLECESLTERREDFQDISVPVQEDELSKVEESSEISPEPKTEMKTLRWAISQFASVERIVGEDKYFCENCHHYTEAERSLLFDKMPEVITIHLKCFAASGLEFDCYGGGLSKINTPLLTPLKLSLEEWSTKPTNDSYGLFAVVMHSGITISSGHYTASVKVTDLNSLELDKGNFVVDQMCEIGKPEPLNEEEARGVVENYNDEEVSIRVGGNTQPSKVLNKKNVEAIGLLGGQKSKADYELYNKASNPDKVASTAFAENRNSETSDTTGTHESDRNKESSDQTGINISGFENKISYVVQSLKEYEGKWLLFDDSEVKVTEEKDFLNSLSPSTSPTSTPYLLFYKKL
# Assay: Inhibitors of USP1/UAF1: Pilot qHTS (AID 504865); further: nearly all actives have a fitted effect of over 35% in size;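 on activity change, negative = inhibition: rhodamine fluorescence freed from ubiquitin-rhodamine substrate followed over time; top concentration of the series differs between compounds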
# Conditions: purified USP1/UAF1, Ub-rhodamine cleavage fluorescence; series mostly up to 114 µM; activity change, negative = inhibition: at the top concentration
# Outline: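 Enzyme-free wells gave the negative control, while test wells held 1nM USP1/UAF1 preincubated with compound for 15 min at room temperature. Ub-Rho at 150nM final started the reaction, and fluorescence at 480/540 nm was recorded kinetically.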
# On the % scale 0 is the no-effect control and ±100 the full control effect; potency means the concentration at half of the fitted maximal effect.
Structure (SMILES),"activity change, negative = inhibition",Potency
CCc1ncnc2cc(OC)c(OC)cc12,-2.93%,
Cc1ccc(C(C)(C)c2ccc(C)cc2)cc1,-9.44%,
O=C(CCCCCCCCCCCCC1CCCC1)Nc1ccc(S(=O)(=O)c2ccc(NC(=O)CCCCCCCCCCCCC3CCCC3)cc2)cc1,20.7%,
CCN(CC)CCOc1ccccc1OC,-2.07%,
FC(F)(F)C(F)(F)C(F)(F)C(F)(F)C(F)(F)C(F)(F)F,-6.87%,
Cc1cccc(Nc2ncccc2C(=O)O)c1C,-10.3%,
C(=C\c1ccncc1)/c1ccccc1,-6.83%,
CCC(C(=O)NC(N)=O)c1ccccc1 (stereo not given),-10.4%,
COC(=O)[C@@H](N)CS,4.74%,
CC12CCC(C1)C(C)(C)C2=O (stereo not given),3.19%,
CC1(C)S[C@@H]2[C@H](NC(=O)C3(N)CCCCC3)C(=O)N2[C@H]1C(=O)O,-13.6% [at 54.9 µM],
O[C@@H]([C@H](O)[C@H](O)CBr)[C@H](O)CBr,4.31%,
O=C(O)CCC/C=C\C[C@@H]1[C@@H](/C=C/[C@@H](O)COc2cccc(Cl)c2)[C@H](O)C[C@@H]1O,-0.0641%,
CC/C=C\C/C=C\C/C=C\C/C=C\C/C=C\C/C=C\CCC(=O)O,,50.1 µM (active)
CC(C)c1ncc([N+](=O)[O-])n1C,-3.24%,
F[Si-2](F)(F)(F)(F)F,4.82%,
O=C(O)/C=C/c1ccccc1,-7.62%,
C/C(=C\C(=O)OCCCCCCCCC(=O)O)C[C@@H]1OC[C@H](C[C@@H]2O[C@H]2[C@@H](C)[C@H](C)O)[C@@H](O)[C@H]1O,-6.99%,
Cc1cc(C(=O)NCCc2ccc(S(=O)(=O)NC(=O)NN3CCCCCC3)cc2)no1,-7.9%,
O=C(O)[C@H]1CN(C/C=C/P(=O)(O)O)CCN1,-5.98%,

Structure (SMILES),"activity change, negative = inhibition",Potency
CC/C(=C(/CC)c1ccc(OP(=O)(O)O)cc1)c1ccc(OP(=O)(O)O)cc1,-3.1%,
CC12CCC(C[N+](C)(CCC[N+](C)(C)C)C1)C2(C)C (stereo not given),3.86%,
CCCCC[C@H](O)/C=C/[C@@H]1[C@H]2C/C(=C/CCCC(=O)O)O[C@H]2C[C@H]1O,-8.1%,
[O]=[Bi][O][Bi]=[O],0.348%,
O=C(O)CCC(=O)c1ccc(-c2ccccc2)cc1,2.19% [at 54.9 µM],
CCCCCCCCCC(=O)NO,-6.17%,
FC(F)(F)C(F)(F)C(F)(F)C(F)(F)C(F)(F)F,4.19%,
NC(N)=NCC1COc2ccccc2O1 (stereo not given),-3.37%,
C[C@H](O)CN(C)C,-7.43%,
Cc1ncc(COP(=O)(O)O)c(CN)c1O,-8.21%,
C[C@H](N)C(=O)N[C@@H](C)P(=O)(O)O,-5.84%,
Cc1ncc(C[n+]2csc(CCOP(=O)(O)OP(=O)(O)O)c2C)c(N)n1,-7.47%,
C=CCN1CCCC1CNC(=O)c1cc(S(N)(=O)=O)cc(OC)c1OC (stereo not given),-0.641%,
O.O.O.O.O.O.O.O=S(=O)([O-])[O-].[Co+2],3.5%,
CO/N=C(\C(=O)N[C@@H]1C(=O)N2C(C(=O)[O-])=C(C[n+]3cccc4c3CCC4)CS[C@H]12)c1csc(N)n1,-7.09%,
O=C(/C=C/c1cccc(F)c1)NC1CC1,-4.5%,
COC(=O)CC[C@H](N)C(=O)O,-7.13%,
COc1ccc(-c2noc(CC(=O)O)c2-c2ccc(OC)cc2)cc1,-9.77%,
CC(=O)Oc1cccc(C(=O)O)c1OC(C)=O,-9.59%,
CCOC(=S)SSC(=S)OCC,-8.48%,
